Source: PubChem
PLK1 inh: PLK1 (human) kinase inhibition; AID 619; recombinant PLK1 kinase, TR-FRET peptide phosphorylation; inhibition, % at 10 µM; 97,000 compounds, 0.53% hits;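 active = inhibition of 50% or more in the single-concentration screen; inactive = inhibition below 50%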;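 note: 0% = DMSO max control and 100% = H-89 dihydrochloride min control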
PLK1 PBD inh: Plk1 (human) PBD binding inhibition; 97,000 compounds, 0.13% hits; P53350; AID 693; Plk1 PBD phosphopeptide binding, fluorescence polarization; inhibition, %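 (tested at about 20 µM)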; in the data active = inhibition above about 34%, passing the limit was not always enough
EphB4 antag: blocks human EphB4 binding to ephrin-B2; inhibition, % at 7 µM; 97,000 compounds, 0.15% hits; EphB4 LBD / TNYL-RAW-Alexa532 peptide, fluorescence polarization; P54760; AID 720;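 active = inhibition above the screen-wide mean inhibition plus 3 SD, cut at about 15% in these data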;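 note: 0% = DMSO wells and 100% = excess unlabeled TNYL-RAW peptide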
Smad3 FoxH1 inh: blocks human Smad3 binding to FoxH1 peptide | inhibition, % at 25 µM | TR-FRET Smad3/Dy647-FoxH1 peptide binding, europium anti-His | P84022 | 88,000 compounds, 0.29% hits;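 active = compounds that reduce the energy-transfer binding signal between the protein and its labelled peptide by more than half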;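 note: 0% = Smad3 plus labelled peptide maximal FRET and 100% = peptide-only background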
Target sequence (P84022 whole entry, looked up): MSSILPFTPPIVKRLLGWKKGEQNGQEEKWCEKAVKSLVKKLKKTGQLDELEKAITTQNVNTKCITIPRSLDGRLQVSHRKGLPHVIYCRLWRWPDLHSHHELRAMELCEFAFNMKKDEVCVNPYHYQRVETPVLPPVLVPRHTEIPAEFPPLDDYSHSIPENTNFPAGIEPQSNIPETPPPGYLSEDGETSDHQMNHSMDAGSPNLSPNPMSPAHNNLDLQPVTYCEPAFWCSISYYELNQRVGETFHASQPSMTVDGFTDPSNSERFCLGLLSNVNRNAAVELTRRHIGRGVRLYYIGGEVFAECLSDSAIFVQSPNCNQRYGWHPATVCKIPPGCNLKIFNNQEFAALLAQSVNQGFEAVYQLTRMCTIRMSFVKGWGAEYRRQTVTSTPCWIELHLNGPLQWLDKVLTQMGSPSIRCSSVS
FAK inh: inhibitors of human focal adhesion kinase; Q05397; biochemical FAK kinase activity assay; inhibition, %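 (tested at 7 µM)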; 97,000 compounds, 0.84% hits; AID 727; in the data active = inhibition above about 19%;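 note: 0% = DMSO and 100% = reference compound high control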
Numbers without * were called inactive; x = not tested or not shown; [ ] = dose if it differs, or a comment. A selection: hits, their analogues and other compounds. The true share with any hit is near 1.5%.

SMILES	PLK1 inh	PLK1 PBD inh	EphB4 antag	Smad3 FoxH1 inh	FAK inh
O=C1c2ccccc2S(=O)(=O)N1CC(O)Cn1ccc2ccccc21 (centres undefined)	-16	-25	4	-6	-1
CCc1c(C)nc(SCC(=O)Nc2c(C)n(C)n(-c3ccccc3)c2=O)[nH]c1=O	-4	-19	-3	x	5
Cc1ccc(CON=C2CCN(c3ncc(C(F)(F)F)cc3Cl)CC2)cc1	-9	16	-4	x	1
CN1CCc2nc(SCC(=O)Nc3ccc(Cl)cc3)c(C#N)cc2C1	53*	-13	4	-7	13
COCc1cc(C)nc2sc(C(=O)OC)c(N)c12	-10	30	4	x	1
COC(=O)c1ccc2c(c1)NC(=O)C1CCCN21 (centres undefined)	x	x	x	56*[fluorescence artefact?]	x
O=C(CSc1ncn[nH]1)Nc1nnc(-c2ccccc2)s1	63*	9	0	-11	-4
Cc1[nH]nc2c1C(c1ccsc1C)C(C#N)=C(N)O2 (centres undefined)	61*	10	5	x	1
O=C(O)C1CCCCC1C(=O)NCCCn1ccnc1 (centres undefined)	-4	6	8	-3	0
CCOC(=O)c1cnc2c(C#N)c(C)nn2c1-c1ccccc1	64*	10	-4	0	-5
O=S(=O)(Nc1ccc(N2CCCCC2)cc1)c1cccs1	-6	-5	6	-1	9
CC(=O)c1ccc(N2CCN(C(=O)c3ccco3)CC2)c(F)c1	1	4	2	-2	-2
CCn1c(CSCc2ccc(F)cc2)nnc1SCC(=O)NCc1ccccc1	-10	-1	-1	x	-2
CN1CCN(S(=O)(=O)c2ccc3c(c2)OCCO3)CC1	-10	-2	-5	-4	-1
CN1CCN(CC(=O)Nc2cccc3ccccc23)CC1	x	x	x	-6	x
Cc1ccc(N2C(=O)C(O)(C(F)(F)F)C3=C2CC(C)(C)CC3=O)cc1C (centres undefined)	-7	3	16*	x	-5
COc1ccc(NC(=O)C2CC(=O)N(C)C(=Nc3ccc4c(c3)OCO4)S2)cc1 (centres undefined)	-18	-9	5	9	-2
Oc1ccc(N=Nc2c(O)ccc3ccccc23)cc1	-1	3	-5	x	14
Cc1ccc(-n2ncc3c(=O)n(CC(=O)N4CCCCCC4)cnc32)cc1	4	-25	16*	6	7
Cc1ccc(-c2nc(CS(=O)CC(=O)NCc3ccc(Cl)cc3)c(C)o2)cc1 (centres undefined)	69*	11	-1	7	1
CCOc1ccc(/C=N/NC(=O)COc2ccccc2-c2ccccc2)cc1	-13	43	-1	x	4
NC(N)=NC(N)=Nc1ccccc1 (tested in a mixture with another compound)	x	x	x	60*	x
CCC(C)(C)NC(=O)C(c1ccco1)N(C(=O)c1csnn1)c1cccc(F)c1 (centres undefined)	-11	16	17*	15	11
CCn1c(SCC(=O)Nc2nccs2)nnc1-c1ccccc1	25	36	0	8	0
C/C(N[O-])=C(\C)[N+]([O-])=[Fe].CC(=N\[O-])/C(C)=N/[O-].[NH2-].c1c[nH+]c[n-]1	x	x	x	72*	x
SMILES	PLK1 inh	PLK1 PBD inh	EphB4 antag	Smad3 FoxH1 inh	FAK inh
COc1ccc(-n2c(=O)c3c4c(sc3n3cnnc23)CC(C)CC4)cc1 (centres undefined)	-9	-7	25*	0	0
O=C(CCC1N=C2c3ccccc3N=C(SCc3ccc(F)cc3)N2C1=O)NCc1ccco1 (centres undefined)	-2	-4	16*	6	-5
Cc1ccc(CCNC(=O)CC2Oc3ccc(C)cc3NC2=O)cc1 (centres undefined)	-12	0	-5	4	-1
CCCCC(=O)Nc1cc(N(C)C)nc2ccccc12	-14	21	8	4	7
COc1ccc(-c2cc3nc[nH]c(=O)c3s2)cc1	39	6	-1	12	3
O=c1c2ccccc2c2ccccc2c(=O)n1-c1cc2c3ccccc3ccc2c2ccccc12	x	x	x	86*	x
COc1cc2c(cc1OC)C1=C(C#N)CC/C(=N\S(=O)(=O)c3ccccc3)N1CC2	61*	-13	-9	7	-5
Cc1ccc(-c2nc3cccnc3o2)cc1NC(=O)COc1ccc(C(C)(C)C)cc1	-1	2	82*[fluorescence artefact?]	6	4
COCCn1c(CN2CC(C)CC(C)C2)nc2c1c(=O)n(C)c(=O)n2C (centres undefined)	68*	6	-3	4	3
CC(=O)c1cccc(NC(=O)CN(c2ccccc2)S(C)(=O)=O)c1	x	x	x	58*	x
CCN(CC)S(=O)(=O)c1ccc(NC2c3ccccc3C(=O)N2Cc2ccc3c(c2)OCO3)cc1 (centres undefined)	66*	9	-2	-5	5
O=c1cc(N2CCOCC2)[nH]c(=O)n1Cc1ccc(F)cc1	69*	-17	-2	4	0
Cc1cc(NC(=O)CSc2nc3cc(Cl)ccc3s2)no1	-18	14	-2	x	1
COc1ccc(-c2cc(=O)[nH][nH]2)cc1	0	-17	-3	-20	6
COc1cccc(-c2nnc3sc(-c4ccccc4)nn23)c1	x	x	x	0	x
CCN(CC)CCNC(=O)c1cn(C)c2ccc(S(=O)(=O)N(C)C3CCCCC3)cc2c1=O	55*	-17	-2	-13	2
On1c2c(c3c4nonc4ccc31)CCCC2	51*	6	-2	10	1
O=C(C1Cc2ccccc2CN1S(=O)(=O)c1ccc(F)cc1)N1CCCCCC1 (centres undefined)	-7	-5	2	77*[fluorescence artefact?]	1
O=c1[nH][nH]c(=S)c(=O)[nH]1	x	x	x	52*	x
O=C(COc1ccccc1F)Nc1nnc(-c2ccncc2)s1	54*	22	-3	3	0
CCOC(=O)C1CCN(S(=O)(=O)Cc2ccccc2)C1=O (centres undefined)	0	0	15*	0	5
COc1ccc(-c2nc(CS(=O)CC(=O)NCc3ccc(Cl)cc3)c(C)o2)cc1 (centres undefined)	70*	-1	-4	-22	-1
O=C(Cc1c(F)cccc1Cl)Nc1ccon1	-18	-2	0	8	0
CC1(C)Cc2cccc(OCC(=O)NC3CC3)c2O1	-12	8	-5	x	-1
COCCn1c(SCC(=O)N2CCCc3ccccc32)nc2cccnc21	3	-26	8	-2	-1
CCN(CC)CCNC(=O)c1cn(CC)c2ccc(S(=O)(=O)N(C)C)cc2c1=O	-5	-19	-7	9	3
Cc1nnc2sc(-c3ccc(NC(=O)c4ccc(-c5ccc(Br)cc5)o4)cc3)nn12	-13	-10	-5	-3	21*
COc1ccc(C(=O)Nc2cc(OCc3ccccc3)c(Cl)cc2Cl)cc1	-7	-10	-2	x	-2
